Assay results from PubChem BioAssay (NCATS).
Inconclusive results are not listed. Entries that show only a call come without a potency. Activity calls are given as the source filed them. The call rests on the fitted dose curve; in most records, active means well fitted cell-killing curve with a large enough effect; inconclusive means small, poorly fitted or top-dose-only effect, or effect the other way; inactive means no such curve, though single readings can be large or run the other way.

experiment: Quantitative High-Throughput drug screen in 47 multiple myeloma cell lines against the NCATS MIPE library collection: OCIMY1_PLB cell viability assay (AID 1918979); conditions: OCI-MY1 myeloma viability, CellTiter-Glo ATP, 48 h; series mostly up to 45.8 µM; further: nearly all actives have a fitted effect of over 35% in size
From the text: PI: Beverly A. Mock Ph.D.
Laboratory of Cancer Biology and Genetics,
Center for Cancer Research, National Cancer Institute,
National Institute of Health, Bethesda, Maryland
Drug resistance and disease progression are common in multiple myeloma (MM) patients, underscoring the need for new therapeutic combinations. […] We hypothesized that effective combinations would reduce MYC expression and enhance p16 activity. […] These preclinical data identify potentially useful drug combinations for evaluation in drug-resistant MM and reveal potential mechanisms of combined drug sensitivity.
Described herein is the primary MIPE qHTS used to cherrypick compounds. Validated compounds were then further tested for potential synergistic activiy.
[1] Peat TJ, Gaikwad SM, Dubois W, Gyabaah-Kessie N, Zhang S, Gorjifard S, Phyo Z, Andres M, Hughitt VK, Simpson RM, Miller MA, Girvin AT, Taylor A, Williams D, D'Antonio N, Zhang Y, Rajagopalan A, Flietner E, Wilson K, Zhang X, Shinn P, Klumpp-Thomas C, McKnight C, Itkin Z, Chen L, Kazandijian D, Zhang J, Michalowski AM, Simmons JK, Keats J, Thomas CJ, Mock BA. Drug combinations identified by high-throughput screening promote cell cycle transition and upregulate Smad pathways in myeloma. Cancer Lett. 2023 Aug 1;568:216284. doi: 10.1016/j.canlet.2023.216284. Epub 2023 Jun 24. PMID: 37356470; PMCID: PMC10408729.
SEQUENCE No. (e.g., 1, 2, 3, etc.); […] (e.g., Cells, Incubation, Reagent, etc.); VALUE and DESCRIPTION.
1; Cells; 5 uL; white, solid bottom 1536-well Greiner assay plate.
2; Compounds; 23 nL; Kalypsis pin tool (Wako USA) equipped with a 1536-well pin head to transfer to the assay plates.
3; Incubation; 48 hours; 37C incubation.
4; Reagent;5uL; CellTiter Glo (Promega).
5; Detector; 425V; Luminescence; Viewlux PerkinElmer.
NOTES (numbers refer to Sequence numbers above)
1. The cell-based screening methods employed in this study were like those previously published. Briefly, the corresponding myeloma cell lines were screened in 1,536-well plates with 500 cells, 5-uL per well for inhibition of cell viability (assessed by measuring ATP levels with CellTiterGlo).
2. NCATS MIPE 4.0 library of approved and investigational drugs were added using the Kalypsis pin tool. Wells treated with DMSO only for 100% viability and media only for 0% viability were used as controls.
3. The assay plates were covered and incubated for 48 hours in a 37C, 5% CO2 incubator with controlled humidity.
4. After 48 hours, CellTilter-GloTM luminescent substrate mix (Promega) reagent was added to the assay plate and plates we incubated for 5 min at room temperature.
5. Signal was measured as median relative luminescence units on a ViewLux (PerkinElmer) multiplate reader.
[1] Heske CM, Davis MI, Baumgart JT, Wilson K, Gormally MV, Chen L, Zhang X, Ceribelli M, Duveau DY, Guha R, Ferrer M, Arnaldez FI, Ji J, Tran HL, Zhang Y, Mendoza A, Helman LJ, Thomas CJ. Matrix Screen Identifies Synergistic Combination of PARP Inhibitors and Nicotinamide Phosphoribosyltransferase (NAMPT) Inhibitors in Ewing Sarcoma. Clin Cancer Res. 2017 Dec 1;23(23):7301-7311. doi: 10.1158/1078-0432.CCR-17-1121. Epub 2017 Sep 12. PMID: 28899971; PMCID: PMC6636827.
Potency means the concentration at half of the fitted maximal effect.

**Q.** For CN1CCN(C(=O)O[C@H]2c3nccnc3C(=O)N2c2ccc(Cl)cn2)CC1, which Potency is on record?
**A.** inactive

**Q.** For Cc1cc(SCc2sc(-c3ccc(C(F)(F)F)c(F)c3)nc2C)ccc1OCC(=O)O, which Potency is on record?
**A.** inactive

**Q.** Which Potency does the source give for COC1(CS(=O)c2ccccc2)CCN(CCc2c[nH]c3ccc(F)cc23)CC1 (centres undefined) here?
**A.** inactive

**Q.** For Cn1cc(C2=C(c3cn(C4CCN(Cc5ccccn5)CC4)c4ccccc34)C(=O)NC2=O)c2ccccc21, which Potency is on record?
**A.** inactive

**Q.** With COc1ccc(C(CN(C)C)C2(O)CCCCC2)cc1 (centres undefined) as the compound, how does the Potency read?
**A.** inactive

**Q.** With C#CCN(C)[C@H](C)Cc1ccccc1 as the compound, how does the Potency read?
**A.** inactive

**Q.** With C[C@@H]1[C@@H](CC(C[C@H]2O[C@@H]3O[C@]4(C)CC[C@@H]5[C@H](C)CC[C@@H]([C@H]2C)[C@@]35OO4)C[S+](=O)([O-])c2ccc(COC(=O)N(C)C)cc2)O[C@@H]2O[C@]3(C)CC[C@H]4[C@H](C)CC[C@@H]1[C@@]24OO3 (some centres undefined) as the compound, how does the Potency read?
**A.** 0.187 µM (active)

**Q.** With N[C@@H](Cc1ccc(N(CCCl)CCCl)cc1)C(=O)O as the compound, how does the Potency read?
**A.** 16.6 µM (active)

**Q.** Which Potency does the source give for CNC(=O)c1ccc(N2C(=S)N(c3ccc(C#N)c(C(F)(F)F)c3)C(=O)C23CCC3)cc1F here?
**A.** inactive

**Q.** For C[C@@H]1O[C@@H](O[C@H]2C[C@@H](O)[C@]3(CO)[C@H]4[C@H](O)C[C@]5(C)[C@@H](C6=CC(=O)OC6)CC[C@]5(O)[C@@H]4CC[C@]3(O)C2)[C@H](O)[C@H](O)[C@H]1O, which Potency is on record?
**A.** 0.0209 µM (active)

**Q.** With O=C(O)C(=O)c1cn(Cc2ccccc2)c2ccc(-c3ccc(OC(F)(F)F)cc3)cc12 as the compound, how does the Potency read?
**A.** inactive

**Q.** For CNC(=O)N1N=C(c2ccc(N)cc2)c2cc3c(cc2CC1C)OCO3 (centres undefined), which Potency is on record?
**A.** inactive

**Q.** Which Potency does the source give for Cc1cccc(C)c1NC(=O)CN1CCCC1=O here?
**A.** inactive

**Q.** With CC(C)CC(N(C)C)C1(c2ccc(Cl)cc2)CCC1 (centres undefined) as the compound, how does the Potency read?
**A.** inactive

**Q.** With O=C1CC[C@@]2(O)[C@H]3Cc4ccc(O)c5c4[C@@]2(CCN3CC2CC2)[C@H]1O5 as the compound, how does the Potency read?
**A.** inactive

**Q.** Which Potency does the source give for COc1ccc(C(=O)c2c(C)n(CCN3CCOCC3)c3ccccc23)cc1 here?
**A.** inactive

**Q.** Which Potency does the source give for Fc1ccc(C(OCCN2CCN(CCCc3ccccc3)CC2)c2ccc(F)cc2)cc1 here?
**A.** 26.4 µM (active)

**Q.** With CNCC(O)c1ccc(O)cc1 (centres undefined) as the compound, how does the Potency read?
**A.** inactive

**Q.** With CN(C)CCc1ccc(O)cc1 as the compound, how does the Potency read?
**A.** inactive

**Q.** Which Potency does the source give for CCCC(C)(COC(N)=O)COC(=O)NC(C)C (centres undefined) here?
**A.** inactive

**Q.** Which Potency does the source give for COC[C@@H](NC(C)=O)C(=O)NCc1ccccc1 here?
**A.** inactive

**Q.** Which Potency does the source give for CC1=C2C[C@@H]3[C@@H](CC=C4C[C@@H](O)CC[C@@]43C)[C@@H]2CC[C@]12O[C@H]1C[C@H](C)CN[C@H]1[C@H]2C here?
**A.** inactive

**Q.** With O=c1[nH]c2ccccc2n1CCCN1CCC(n2c(=O)[nH]c3cc(Cl)ccc32)CC1 as the compound, how does the Potency read?
**A.** inactive

**Q.** For COc1ccc2c(c1OC)CN1CCc3cc4c(cc3C1C2)OCO4 (centres undefined), which Potency is on record?
**A.** inactive
